Reference: PubChem BioAssay (NCATS)
Inconclusive results are not listed. Entries that show only a call come without a potency. A number with no mark means an inactive call. The source made the active and inactive calls. Unless noted, calls follow the shape of the full dose curve.

What was measured:
[1] = qHTS for Inhibitors of the Functional Ribonucleoprotein Complex (vRNP) of Lassa (LASV) Arenavirus: LASV Primary Screen - GLuc reporter signal (AID 1347082; calls by dose curve; tested in HEK293 reporter line; also: nearly all actives have a fitted effect of over 60% in size)
[2] = qHTS for Inhibitors of the Functional Ribonucleoprotein Complex (vRNP) of Lassa (LASV) Arenavirus: Viability assay - alamar blue signal for LASV Primary Screen (AID 1347083; calls by dose curve; tested in HEK293 reporter line; also: nearly all actives have a fitted effect of over 80% in size)
[3] = qHTS for Inhibitors of the Functional Ribonucleoprotein Complex (vRNP) of Lymphocytic Choriomeningitis Arenaviruses (LCMV): Viability assay - alamar blue signal for LCMV Primary Screen (AID 1347085; calls by dose curve; tested in HEK293 reporter line; also: nearly all actives have a fitted effect of over 80% in size)
[4] = biological target: Nucleoprotein (Lymphocytic choriomeningitis virus (strain Armstrong)) (UniProt P09992); assay: qHTS for Inhibitors of the Functional Ribonucleoprotein Complex (vRNP) of Lymphocytic Choriomeningitis Arenaviruses (LCMV): LCMV Primary Screen - GLuc reporter signal (AID 1347086); also: nearly all actives have a fitted effect of over 70% in size
Nucleoprotein (Lymphocytic choriomeningitis virus (strain Armstrong)), sequence (P09992 whole entry, looked up): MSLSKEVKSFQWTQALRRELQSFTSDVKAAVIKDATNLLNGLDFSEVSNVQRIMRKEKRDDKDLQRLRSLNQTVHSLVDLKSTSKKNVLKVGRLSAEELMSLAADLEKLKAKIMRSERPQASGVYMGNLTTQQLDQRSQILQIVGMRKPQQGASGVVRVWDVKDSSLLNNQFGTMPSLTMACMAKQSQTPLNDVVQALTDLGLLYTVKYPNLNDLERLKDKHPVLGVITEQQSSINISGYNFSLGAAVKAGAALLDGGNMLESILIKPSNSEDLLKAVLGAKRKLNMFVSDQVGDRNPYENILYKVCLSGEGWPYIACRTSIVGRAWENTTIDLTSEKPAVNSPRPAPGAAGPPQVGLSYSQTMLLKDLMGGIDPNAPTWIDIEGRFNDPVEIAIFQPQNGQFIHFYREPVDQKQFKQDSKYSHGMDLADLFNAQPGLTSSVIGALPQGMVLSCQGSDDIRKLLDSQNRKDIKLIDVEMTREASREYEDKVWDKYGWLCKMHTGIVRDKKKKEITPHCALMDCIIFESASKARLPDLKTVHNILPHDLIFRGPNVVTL
Potency is read from the fitted curve at half-maximal effect.

| SMILES | Potency [1] | Potency [2] | Potency [3] | Potency [4] |
| --- | --- | --- | --- | --- |
| CNc1nc(-c2ccc3c(N)n[nH]c3c2)cc(N2C[C@@H](C(=O)NC3CCCCC3)CC[C@@H]2C)n1 | inactive | 24.3 µM (active) | 38.5 µM (active) | inactive |
| O=c1cc(-c2ccc(O)c(O)c2)oc2ccccc12 | inactive | inactive | inactive | inactive |
| CC/C=C/CCO | inactive | inactive | inactive | inactive |
| Cc1cc(Nc2nc(N[C@@H](C)c3ccc(F)cc3)c(C#N)cc2F)n[nH]1 | inactive | 4.85 µM (active) | 10.9 µM (active) | inactive |
| O=C1c2cc(CO)cc(O)c2C(=O)c2c(O[C@@H]3OC(CO)[C@@H](O)[C@@H](O)[C@@H]3O)cccc21 (stereo not given in full) | inactive | inactive | inactive | inactive |
| COc1ccccc1NC(C)=O | inactive | inactive | inactive | inactive |
| COc1ccc(CC(C)N)cc1 (stereo not given) | inactive | inactive | inactive | inactive |
| CCCCCCCCC=O | inactive | inactive | inactive | inactive |
| CCCCCc1ccco1 | inactive | inactive | inactive | inactive |
| C[C@H](NCc1ccc2c(c1)nc(NC(=O)c1ccc(-c3cn[nH]c3)s1)n2CCc1ccccc1)C(C)(C)C | 10.9 µM (active) | 6.11 µM (active) | 12.2 µM (active) | 17.2 µM (active) |
| C/C=C(/CC[C@@H](C)[C@H]1CC[C@H]2C3=CC[C@H]4[C@H](C)[C@@H](O)CC[C@]4(C)[C@H]3CC[C@]12C)C(C)C | inactive | inactive | inactive | inactive |
| CCCCCCCCC1CCC(=O)O1 (stereo not given) | inactive | inactive | inactive | inactive |
| COC(=O)C1=CO[C@@H](O[C@@H]2O[C@H](CO)[C@@H](O)[C@H](O)[C@H]2O)C2C1CC(O)O[C@H]2C (stereo not given in full) | inactive | inactive | inactive | inactive |
| COc1ccc2c3c([nH]c2c1)C(C)NCC3 (stereo not given) | inactive | inactive | inactive | inactive |
| Cn1cc(C=C2C(=O)Nc3cccnc32)c2ccccc21 | inactive | inactive | inactive | inactive |
| CCCC1CCC(=O)O1 (stereo not given) | inactive | inactive | inactive | inactive |
| O=C(c1ccc(F)cc1)N1CCC[C@H](c2nc(-c3ccc(F)cc3)no2)C1 | inactive | inactive | inactive | inactive |
| Cc1cc(O)cc(O[C@H]2OC(CO)[C@H](O)[C@@H](O)[C@H]2O)c1 (stereo not given in full) | inactive | inactive | inactive | inactive |
| CCCC/C=C/CCCCO | inactive | inactive | inactive | inactive |
| COc1cc2c3c(c1OC)C1(C=CC(=O)C=C1)CC3N(C(C)=O)CC2 (stereo not given) | inactive | inactive | inactive | inactive |

| SMILES | Potency [1] | Potency [2] | Potency [3] | Potency [4] |
| --- | --- | --- | --- | --- |
| CCC(C)c1nccnc1OC (stereo not given) | inactive | inactive | inactive | inactive |
| N#CC(c1ccc(O)cc1)N1CCCCC1 (stereo not given) | inactive | inactive | inactive | inactive |
| C=C1C2C[C@H](O)C(C)(C)[C@@]2(O)[C@H](O)C[C@]23C[C@@](C)(O)[C@H](CC[C@H]12)[C@H]3OC(C)=O (stereo not given in full) | inactive | inactive | inactive | inactive |
| C[C@H]1C[C@@H]2[C@@H]([C@@H](O)C[C@@]3(C)[C@H]2CC[C@]3(O)C(=O)CO)[C@@]2(C)C=CC(=O)C=C12 | inactive | inactive | inactive | inactive |
| CC(C=CC(O)=C1C(=O)CNC1=O)=C[C@@H](C)C1OC2(C)OC(C(=O)C3O[C@@]32C)C1C (stereo not given in full) | inactive | inactive | inactive | inactive |
| O=C1C=C(O)c2cccc(O)c2C1=O | inactive | inactive | inactive | inactive |
| NC1(Cc2ccc(Cl)cc2)CCN(c2ncnc3[nH]ccc23)CC1 | 9.68 µM (active) | 2.73 µM (active) | 7.69 µM (active) | 9.68 µM (active) |
| O=C(O)c1cc(N(Cc2ccccc2O)Cc2ccccc2O)ccc1O | inactive | inactive | inactive | inactive |
| COc1cc2oc(=O)ccc2cc1O | inactive | inactive | inactive | inactive |
| CC(=O)OC[C@H]1O[C@@H](Oc2cc(O)cc3oc(-c4ccc(O)cc4)cc(=O)c23)[C@H](O[C@@H]2O[C@@H](C)[C@H](O)[C@@H](O)[C@H]2O)[C@@H](O)[C@@H]1O | inactive | inactive | inactive | inactive |
| C[C@@H]1C(=O)O[C@H]2[C@H]1CC[C@@]1(C)C(=O)C=C[C@@](C)(O)[C@H]21 | inactive | inactive | inactive | inactive |
| c1cnc2c(-c3nccc4c3[nH]c3ccccc34)cccc2c1 | inactive | inactive | inactive | inactive |
| O=C(CCCO)CCCCCCCCC[C@H]1N[C@H](CO)[C@@H](O)[C@@H]1O | inactive | inactive | inactive | inactive |
| CC(C)=CCC/C(C)=C/CC/C(C)=C/COc1ccc2ccc(=O)oc2c1 | inactive | inactive | inactive | inactive |
| O=C(NC[C@H](O)c1ccccc1)c1ccccc1 | inactive | inactive | inactive | inactive |
| C/C(=N/N=C(\C)c1ccccc1O)c1ccccc1O | inactive | inactive | inactive | inactive |
| COc1ccc(CCNC(=O)/C=C\c2ccccc2)cc1OC | inactive | inactive | inactive | inactive |
| C[C@@H]1C[C@H]2[C@@H]3C[C@H](F)C4=CC(=O)C=C[C@@]4(C)[C@]3(F)[C@H](O)C[C@]2(C)[C@@]1(O)C(=O)CO | inactive | inactive | inactive | inactive |
| CN1CCCC1 | inactive | inactive | inactive | inactive |
| CC(=O)O[C@H]1C[C@@H]2CC[C@@]1(C)C2(C)C | inactive | inactive | inactive | inactive |

| SMILES | Potency [1] | Potency [2] | Potency [3] | Potency [4] |
| --- | --- | --- | --- | --- |
| COc1ccc(COC(C)=O)cc1 | inactive | inactive | inactive | inactive |
| COc1c(OC)c(O)c2c(=O)cc(-c3c(O)cccc3O)oc2c1OC | inactive | inactive | inactive | inactive |
| CCC(=O)OCCC(C)CCC=C(C)C (stereo not given) | inactive | inactive | inactive | inactive |
| CC1=CCC(=C(C)C)CC1 | inactive | inactive | inactive | inactive |
| CCCCCC1CCCC(=O)O1 (stereo not given) | inactive | inactive | inactive | inactive |
| CCCCCCCCCCCCCC/C(C(=O)O)=C(\C)C(=O)O | inactive | inactive | inactive | inactive |
| CCC(C)SSC(C)CC (stereo not given) | inactive | inactive | inactive | inactive |
| COc1c(-c2ccc(O)cc2)oc2cc(O)cc(O)c2c1=O | inactive | inactive | inactive | inactive |
| CC1(C)OC(=O)C=C[C@]2(C)[C@H]3CC[C@@]4(C)[C@H](c5ccoc5)OC(=O)[C@H]5O[C@]54[C@]3(C)C(=O)C[C@@H]12 | inactive | inactive | inactive | inactive |
| CC(=O)OC1C(OC(C)=O)C2C(C)CC3OC(=O)C(C)C3CC2(C)C1OC(C)=O (stereo not given) | inactive | inactive | inactive | inactive |
| CCCCCCCOC(C)=O | inactive | inactive | inactive | inactive |
| Cn1c2c(c(=O)c3ccccc31)CCC(C)(C)O2 | inactive | inactive | inactive | inactive |
| C=C1[C@H]2O[C@H]2[C@@H](OC(C)=O)[C@@]2(C)[C@@H](OC(C)=O)C[C@@H](OC(C)=O)[C@@](C)(O)[C@@H]2[C@@H](OC(C)=O)[C@@]2(O)[C@@H](C)C(=O)O[C@H]2[C@H]1Cl | inactive | inactive | inactive | inactive |
| COc1c(O)ccc2c1-c1c3c(cc4c1C(C2)N(C)CC4)OCO3 (stereo not given) | inactive | inactive | inactive | inactive |
| CC(C)C/C=C(\C=O)c1ccccc1 | inactive | inactive | inactive | inactive |
| CCC(C)(C)O | inactive | inactive | inactive | inactive |
| COc1cc(=O)n(C)c2c(OCC3OC(C)(C)OC3(C)C)cccc12 (stereo not given) | inactive | inactive | inactive | inactive |
| O=C1CC(c2ccc(O[C@@H]3OC(CO)[C@@H](O)C(O)C3O)cc2)Oc2cc(O)ccc21 (stereo not given in full) | inactive | inactive | inactive | inactive |
| COc1cc(/C=C2/C(=O)Nc3ccccc32)cc(OC)c1O | inactive | inactive | inactive | inactive |
| CC(C)(O)[C@H](O)Cc1cc2ccc(=O)oc2cc1O[C@@H]1O[C@H](CO)[C@@H](O)[C@H](O)[C@H]1O | inactive | inactive | inactive | inactive |
